# ChEMBL document CHEMBL3988442, “University of Dundee, Small-Polar-MMV Screening Library” (2021)
# The whole screen tested about 48,000 compounds, of which about 13,000 (27%) showed an effect of 50% or more. The list shows a part of the results.
# System: Wolbachia pipientis
# Assay: Anti-Wolbachia Cell-Based Screen
# Assay type: functional
# Set-up: scale not given: in the data most compounds retested in dose-response had high values
# Conditions: 5 µM
row,Compound,Percent Effect [%]
1,Cn1c(=O)c2cc(C(=O)NCCOc3ccccc3)ccc2n(C)c1=O,103.9
2,CN(C)c1cc2c(nn1)CCN(C(=O)c1cc3ccccc3o1)C2,1.758
3,CCc1nnc(CN2CCN(C(=O)c3cc4ccccc4[nH]3)CC2)o1,0.1099
4,COc1cccc(CCCN2CCC(N(C)S(C)(=O)=O)CC2)c1,-2.016
5,CN(C)CCNC(=O)c1noc2c1CN(C(=O)N(C)C)CC2,9.564
6,CN(C)c1nccnc1C1CCN(c2cnccn2)CC1,116.7
7,O=C(Cn1ccc2ccccc21)N1CCC(Oc2ncccc2Br)CC1,10.7
8,CC(c1nccs1)N(C)Cc1ccc(CCC(C)(C)O)cc1 (stereo unspecified),-1.522
9,CO[C@H]1CCN(S(=O)(=O)c2cccs2)[C@H]1Cc1cccnc1.O=C(O)C(F)(F)F,-2.032
10,Cc1[nH]ncc1CCCNC(=O)Nc1ccc(F)cc1,17.19
11,CC1c2ncc(COCC3CC3)n2CCN1C.O=C(O)C(F)(F)F (stereo unspecified),-13.39
12,Cc1nc(CN2CCCN(C(=O)c3c(C)noc3C)CC2)cs1,14.06
13,CN(Cc1ccoc1)C(=O)C1CC(=O)N(Cc2ccncc2)C1 (stereo unspecified),3.123
14,Cc1nc(Cn2c3c(ccc2=O)CC(N)CC3)cs1 (stereo unspecified),90.15
15,CCNc1ccnc(N2CCN(Cc3ncccc3C)CC2)n1,0.1311
16,CC1(C)CCC(CC(=O)O)c2ccccc21 (stereo unspecified),8.259
17,Cc1ccc(NS(=O)(=O)c2ccc(C#N)cc2)c(CN(C)C)c1,3.683
18,COCCn1ccnc1-c1[nH]cnc1C,8.201
19,COC(=O)c1ccc(CNCc2cn(C)nc2C)cc1,100.4
20,CCc1n[nH]c(C2CN(Cc3ncc(CC)o3)CCO2)n1 (stereo unspecified),-12.36
21,COCCC(=O)N1CCCC(c2nc(O)cc(-c3ccncc3)n2)C1 (stereo unspecified),119.6
22,Cc1cccc(NC(=O)CN(C)C(=O)c2scnc2C)n1,117.3

row,Compound,Percent Effect [%]
1,c1cnnc(N[C@@H]2CC[C@@H]3CN(Cc4ccc5[nH]ccc5c4)C[C@@H]32)c1,53.89
2,Cc1nccn1-c1ccc(CNC(=O)c2ccc([S+](C)[O-])cc2)cn1 (stereo unspecified),4.955
3,CC(C)CC(CCO)CNC(=O)N1CCC1(C)C (stereo unspecified),-13.05
4,CC(C)c1nn(C)c(N(C)C)c1CNCCC(=O)N(C)C.Cl,-2.081
5,CC(C(=O)NCc1ccnc(N2CCN(C)CC2)c1)n1cccn1 (stereo unspecified),-2.51
6,COc1ccc(OC)c(C2C3=C(COC3=O)Nc3[nH]nc(C)c32)c1 (stereo unspecified),5.984
7,CN(C)C(=O)N1CCC(c2nc3ccc(-c4ccccc4)cn3n2)CC1,107
8,NC[C@H]1CC[C@H](C(NC(=O)C2CC2)c2ccccn2)CC1 (stereo partly specified),117.5
9,Cc1ccc(CN2CCC[C@]3(C(=O)O)CN(c4ncccn4)C[C@@H]3C2)o1.O=C(O)C(F)(F)F,-9.127
10,Cc1nc(CNCC2CCCN2c2cccnn2)no1 (stereo unspecified),8.82
11,Cc1nc[nH]c1-c1nccn1CCN(C)S(C)(=O)=O,-5.143
12,Cc1ccc(C(=O)O)cc1S(=O)(=O)N(C)c1cccc(C#N)c1,8.363
13,Cc1n[nH]c(CN2CCN(C(=O)C3CCC3)[C@@H]3CS(=O)(=O)C[C@@H]32)n1,-3.785
14,CC(C)CN1CCC(c2nnc(CN3CCCC3)n2C2CC2)CC1,11.32
15,CN1CCc2nc(C3CCCN(C(=O)CC(C)(C)C)C3)ncc2C1 (stereo unspecified),119.8
16,Cn1cc(CN2C[C@@H](F)[C@@H](OCc3nc4cnccc4[nH]3)C2)cn1,-2.303
17,Cn1ccc(C(=O)N2CCN(c3nccs3)CC2)cc1=O,97.2
18,Cc1ccc2c(c1)OC1(NC2=O)C(=O)N(C)c2ccccc21 (stereo unspecified),2.541
19,O=C(O)C(F)(F)F.O=C(c1c[nH]cn1)N1CCC(F)(F)C2(CCN(c3cnccn3)C2)C1 (stereo unspecified),-14.15
20,CCCN1CCCC2(CCN(c3nc(C)nc4ccsc34)C2)C1=O (stereo unspecified),-5.221
21,Cc1cccc(N2CC3(CCN(Cc4nccn4C)C3)CC2=O)c1.O=C(O)C(F)(F)F (stereo unspecified),3.528
22,Cc1noc([C@@H]2C[C@H]3CN(Cc4scnc4C)C[C@H]3O2)n1.O=C(O)C(F)(F)F,-4.188

row,Compound,Percent Effect [%]
1,Cc1noc(CN(C)c2ccccc2)n1,0.05791
2,O=C(NCCSc1cnn[nH]1)c1c[nH]nc1C1CCCCC1,-9.483
3,O=C(O)C(F)(F)F.O=C1N(CC2CC2)CCC12CCN(Cc1ccoc1)CC2,112.5
4,Cc1cccc(CN2CC[C@@H]3O[C@@H](C(=O)N4CCN(C)CC4)C[C@@H]32)n1,123
5,Cc1csc(C2CCCN(C(=O)c3cc(Cl)c[nH]3)C2)n1 (stereo unspecified),-0.3257
6,CCN1Cc2cc(F)ccc2N(CC(O)C(F)(F)F)CCC1=O (stereo unspecified),105.6
7,CN1CCN(Cc2ccccc2CNC(=O)c2ccc(Br)cc2)CC1,1.874
8,C=C(C)CN(CC)C(=O)c1cc(F)ccc1N1CCN(C)CC1,106.7
9,CCC(C)NC(=O)CN1CCC2(CC1)OCCO2 (stereo unspecified),3.422
10,COc1c(CNCC(O)c2cccc(F)c2)c(C(C)C)nn1C (stereo unspecified),6.756
11,Cl.OC[C@H]1CC[C@]2(CC1)CN(Cc1ccsc1)Cc1ccccc1O2,114.5
12,CSCc1ccc(N(C)CC2CCCN(C(C)C)C2)nc1 (stereo unspecified),-13.33
13,CN(C1CCN(c2ccccn2)CC1)S(=O)(=O)c1ccccc1F,-17.13
14,CC(C)N(C)C(=O)Cn1ncc(N(C)CCc2ccccc2)cc1=O,-17.71
15,CCc1nccn1C1CCCN(C(=O)c2ccn(C)c(=O)c2)C1 (stereo unspecified),-5.694
16,CCC(O)CN1CCN(C(=O)c2sccc2C(C)C)CC1 (stereo unspecified),113.4
17,O=C(C1CC(=O)N(C2CCCC2)C1)N1CCN(CCn2cccc2)CC1 (stereo unspecified),-10.58
18,Cc1cc(=O)n2ncnc2n1CC(O)c1ccc(F)cc1F (stereo unspecified),-38.21
19,CNC(=O)CN1CCOC(c2ccccc2C(F)(F)F)C1 (stereo unspecified),-19.7
20,Cc1cc(CN2CCCC(CNC(=O)Cn3cccn3)C2)oc1C (stereo unspecified),-41.99
21,CN(Cc1ccc(F)cc1)C(=O)NCc1nnc2n1CCCCC2,-12.53
22,Cc1cc(N2CCCN(C(=O)Cc3cc(F)cc(F)c3)CC2)ccn1,-40.46
